The source made the active and inactive calls.
Tests used:
Albumin (Bos taurus) = Albumin (Bos taurus) (UniProt P02769); assay: bovine serum albumin binders on microarray, profiling panel, artefact control for SMM control protein annotation, biochemical, small-molecule microarray, Alexa647 label, 635/667 nm fluorescence (AID 1118); conditions: BSA-A647 binding, fluorescence 635 nm, higher = more signal;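 also: score merges 667 nm emission intensity and signal-to-noise per printed compound spot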
[1] = small-molecule microarray binders of probe aXIP, primary screen, biochemical, NeuroSMM set, 635/667 nm fluorescence (AID 1119); conditions: higher = more signal, called active from +8 up or from −8 down;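 also: probe is the protein aXip251-270 applied at 1 µg/mL to compound-printed slides; binding of probe to printed compounds measured as 667 nm fluorescence plus signal to noise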
[2] = small-molecule binders of probe aNOTCH3, primary screen, biochemical, small-molecule microarray, 635/667 nm fluorescence (AID 1120); conditions: higher = more signal;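 also: probe is a biotin-tagged antibody raised against NOTCH3 rather than NOTCH3 protein; score merges spot fluorescence near 667 nm with spot signal to noise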
[3] = small-molecule binders of probe aNOTCH2, primary screen, biochemical, small-molecule microarray, 635/667 nm fluorescence (AID 1121); conditions: higher = more signal;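 also: score merges feature fluorescence read at 667 nm with its signal to noise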
[4] = molecular target: Carbonic anhydrase 2 (Homo sapiens) (UniProt P00918); assay: CAII small-molecule binders, profiling panel, biochemical, small-molecule microarray, Alexa647-labelled CAII (AID 1122); conditions: CAII-A647 binding fluorescence, higher = more signal
[5] = COS7 lysate on small-molecule microarray, probe aHis, 635 nm (AID 1123); conditions: COS7 cell lysate, fluorescence, higher = more signal;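 also: z-score combines 667nm fluorescence intensity with signal-to-noise per printed compound spot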
[6] = compound binding in COS7 lysate, probe aLAP1, primary screen, cell lysate, small-molecule microarray (AID 1124); conditions: probe aLAP1, fluorescence, higher = more signal;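 also: lysate comes from COS7 cells expressing LAP1 and is applied at 0.3 µg/mL; score merges spot fluorescence near 667 nm with signal-to-noise over triplicate slides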
Sam68 (KHDRBS1) = assay: Sam68 small-molecule binders, primary screen, biochemical, small-molecule microarray, 635 nm fluorescence (AID 1125); conditions: small-molecule microarray binding, higher = more signal;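 also: score merges 667 nm channel intensity with signal to noise over triplicate slides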
[7] = test system: Chordin-like protein 2 (CHRDL2); assay: CHRDL2 small-molecule binders, primary screen, biochemical, small-molecule microarray, 635 nm fluorescence (AID 1126); conditions: small-molecule microarray binding, fluorescence 635 nm; higher = more signal;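 also: printed compound slides probed with Chrdl2 protein at 4 µg/mL for 1 h at 4 C; score merges 667 nm emission intensity with signal to noise over three replicate slides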
[8] = molecular target: Concanavalin-A (Canavalia ensiformis) (UniProt P02866); assay: ConA small-molecule binders, primary screen, artefact control for SMM control protein annotation, biochemical, small-molecule microarray, Alexa647 label, 635 nm (AID 1127); conditions: ConA-A647 binding fluorescence, higher = more signal;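 also: z combines 667 nm emission intensity with signal-to-noise across three replicate slides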
Concanavalin-A (Canavalia ensiformis), sequence (P02866 whole entry, looked up): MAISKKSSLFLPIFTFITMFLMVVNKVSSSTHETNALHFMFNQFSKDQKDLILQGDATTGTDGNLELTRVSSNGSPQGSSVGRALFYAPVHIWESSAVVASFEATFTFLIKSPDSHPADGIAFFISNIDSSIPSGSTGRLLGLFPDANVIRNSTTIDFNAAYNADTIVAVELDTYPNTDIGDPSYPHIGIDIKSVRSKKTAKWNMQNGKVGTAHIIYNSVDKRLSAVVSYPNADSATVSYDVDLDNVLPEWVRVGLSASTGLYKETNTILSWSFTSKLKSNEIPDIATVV

[9] = anti-His antibody binders, primary screen, artefact control for SMM control protein annotation, biochemical, small-molecule microarray, 635 nm fluorescence (AID 1128); conditions: anti-His Alexa647 antibody binding, higher = more signal;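 also: score merges feature fluorescence with signal-to-noise for each printed compound spot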
[10] = test system: Human papillomavirus type 1a E7 protein (residues 1-88); assay: HPV1a E7 small-molecule binders, primary screen, biochemical, small-molecule microarray, residues 1-88, 635 nm (AID 1129); conditions: small-molecule microarray binding, fluorescence 635 nm; higher = more signal
[11] = molecular target: Focal adhesion kinase 1 (Homo sapiens) (UniProt Q05397); assay: small-molecule microarray binders of FAK, primary screen, biochemical, 635/667 nm fluorescence, BSA, DTT (AID 1130); conditions: PTK2 binding, 635 nm fluorescence, higher = more signal;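 also: composite of spot emission at 667 nm and signal to noise over triplicate slides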
Focal adhesion kinase 1 (Homo sapiens), sequence (Q05397 whole entry, looked up): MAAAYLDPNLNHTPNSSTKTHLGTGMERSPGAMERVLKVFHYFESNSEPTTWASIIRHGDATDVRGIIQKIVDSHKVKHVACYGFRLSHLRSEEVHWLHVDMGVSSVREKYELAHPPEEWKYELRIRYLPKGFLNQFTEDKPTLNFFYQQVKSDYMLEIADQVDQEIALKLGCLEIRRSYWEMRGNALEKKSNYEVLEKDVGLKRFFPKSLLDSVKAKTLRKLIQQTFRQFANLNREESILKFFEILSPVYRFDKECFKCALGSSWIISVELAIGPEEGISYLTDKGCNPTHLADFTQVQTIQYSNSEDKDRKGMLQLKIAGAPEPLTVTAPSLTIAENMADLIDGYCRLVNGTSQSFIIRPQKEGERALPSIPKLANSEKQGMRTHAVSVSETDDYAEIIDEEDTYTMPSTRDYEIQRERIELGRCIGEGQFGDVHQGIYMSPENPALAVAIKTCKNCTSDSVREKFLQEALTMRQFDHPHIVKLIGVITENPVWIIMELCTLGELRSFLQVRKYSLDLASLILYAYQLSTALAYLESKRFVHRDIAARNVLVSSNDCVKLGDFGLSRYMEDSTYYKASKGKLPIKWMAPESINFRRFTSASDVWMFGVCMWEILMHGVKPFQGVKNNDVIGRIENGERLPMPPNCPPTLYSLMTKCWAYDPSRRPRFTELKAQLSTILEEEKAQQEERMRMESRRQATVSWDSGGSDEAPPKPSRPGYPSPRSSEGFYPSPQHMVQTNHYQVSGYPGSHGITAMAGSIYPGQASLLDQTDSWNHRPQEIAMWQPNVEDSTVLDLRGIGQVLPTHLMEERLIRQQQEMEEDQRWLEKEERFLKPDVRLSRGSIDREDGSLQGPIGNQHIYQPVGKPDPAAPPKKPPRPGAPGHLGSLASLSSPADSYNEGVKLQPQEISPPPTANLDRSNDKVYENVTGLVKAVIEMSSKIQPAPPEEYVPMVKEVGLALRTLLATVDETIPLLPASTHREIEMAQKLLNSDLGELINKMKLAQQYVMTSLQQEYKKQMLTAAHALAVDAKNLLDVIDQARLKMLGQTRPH

[12] = test system: Fibrinogen (Alexa647-labelled); assay: fibrinogen binders on compound microarrays, profiling panel, artefact control for SMM control-protein annotation, biochemical, small-molecule microarray, 635/667 nm fluorescence (AID 1131); conditions: fibrinogen-A647 binding fluorescence, higher = more signal;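 also: z-score merges 667 nm fluorescence with per-spot signal-to-noise over triplicate slides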
[13] = molecular target: Follistatin (Homo sapiens) (UniProt P19883); assay: follistatin binders on small-molecule microarrays, primary screen, biochemical, small-molecule microarray, 635/667 nm fluorescence (AID 1132); conditions: FST binding, 635 nm fluorescence, higher = more signal
Follistatin (Homo sapiens), sequence (P19883 whole entry, looked up): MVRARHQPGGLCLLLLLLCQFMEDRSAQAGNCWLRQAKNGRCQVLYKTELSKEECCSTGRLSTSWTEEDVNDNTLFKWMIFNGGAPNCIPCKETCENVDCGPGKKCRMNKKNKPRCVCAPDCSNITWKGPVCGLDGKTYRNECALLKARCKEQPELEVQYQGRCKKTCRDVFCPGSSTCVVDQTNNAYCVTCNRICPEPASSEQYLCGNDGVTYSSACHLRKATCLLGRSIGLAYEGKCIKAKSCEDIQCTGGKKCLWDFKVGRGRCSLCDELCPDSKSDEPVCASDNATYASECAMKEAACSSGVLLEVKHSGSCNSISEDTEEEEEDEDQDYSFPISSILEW

[14] = molecular target: Fibroblast growth factor 2 (Homo sapiens) (UniProt P09038); assay: FGF2 binders on small-molecule microarrays, primary screen, biochemical, small-molecule microarray, 635/667 nm fluorescence (AID 1133); conditions: small-molecule microarray binding, FGF2, fluorescence 635/667; higher = more signal
Fibroblast growth factor 2 (Homo sapiens), sequence (P09038 whole entry, looked up): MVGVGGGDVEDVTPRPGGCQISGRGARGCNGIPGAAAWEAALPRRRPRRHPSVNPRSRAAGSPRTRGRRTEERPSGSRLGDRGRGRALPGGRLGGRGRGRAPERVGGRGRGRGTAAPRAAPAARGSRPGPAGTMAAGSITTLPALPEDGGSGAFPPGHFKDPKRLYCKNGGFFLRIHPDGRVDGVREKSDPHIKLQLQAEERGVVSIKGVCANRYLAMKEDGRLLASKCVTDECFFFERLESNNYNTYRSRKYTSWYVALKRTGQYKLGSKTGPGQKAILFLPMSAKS

[15] = mitochondrial membrane potential change in A549 cells, profiling panel, cell-based, JC-1 fluorescence, basal, 24 h, 100 nL (AID 1138); conditions: higher = more signal;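 also: A549 lung adenocarcinoma cells under basal conditions with no added stimulus; test concentration not given here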
Lefty1 = Lefty1 binders on small-molecule microarrays, primary screen, biochemical, small-molecule microarray, 635/667 nm fluorescence (AID 1139); conditions: small-molecule microarray binding, fluorescence 635/667; higher = more signal
[16] = test system: wheat germ agglutinin (Triticum aestivum), Alexa647-labelled; assay: wheat germ agglutinin binders on compound microarrays, profiling panel, artefact control for SMM control-protein annotation, biochemical, small-molecule microarray, 635/667 nm fluorescence (AID 1140); conditions: WGA-A647 binding, 635 nm fluorescence, higher = more signal;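 also: score merges 667 nm feature emission with signal to noise over triplicate slides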
[17] = molecular target: Luciferin 4-monooxygenase (Photinus pyralis) (UniProt P08659); assay: firefly luciferase enzyme inhibitors, primary screen, biochemical, luminescence, purified enzyme, 2006 set (AID 1141); conditions: SteadyGlo luminescence, 30 min, higher = more signal, called active from +8 up or from −8 down;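 also: cell-free assay with purified firefly luciferase at 100 ng per well in PBS; test concentration not given here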
Luciferin 4-monooxygenase (Photinus pyralis), sequence (P08659 whole entry, looked up): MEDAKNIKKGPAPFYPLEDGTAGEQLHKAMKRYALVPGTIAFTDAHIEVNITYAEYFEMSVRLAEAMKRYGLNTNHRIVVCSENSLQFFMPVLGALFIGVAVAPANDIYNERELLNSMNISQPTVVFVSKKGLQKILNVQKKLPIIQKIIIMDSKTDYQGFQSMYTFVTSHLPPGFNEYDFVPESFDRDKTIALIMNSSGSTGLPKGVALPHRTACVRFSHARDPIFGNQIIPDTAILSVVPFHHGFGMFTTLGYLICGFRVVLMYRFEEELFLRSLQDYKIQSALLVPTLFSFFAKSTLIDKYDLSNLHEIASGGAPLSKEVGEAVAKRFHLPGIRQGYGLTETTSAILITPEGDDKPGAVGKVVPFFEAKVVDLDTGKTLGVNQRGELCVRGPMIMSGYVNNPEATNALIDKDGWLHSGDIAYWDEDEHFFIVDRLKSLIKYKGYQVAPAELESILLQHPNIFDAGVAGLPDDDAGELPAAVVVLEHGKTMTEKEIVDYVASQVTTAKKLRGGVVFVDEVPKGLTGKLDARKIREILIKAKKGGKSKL

Albumin (Bos taurus), sequence (P02769 whole entry, looked up): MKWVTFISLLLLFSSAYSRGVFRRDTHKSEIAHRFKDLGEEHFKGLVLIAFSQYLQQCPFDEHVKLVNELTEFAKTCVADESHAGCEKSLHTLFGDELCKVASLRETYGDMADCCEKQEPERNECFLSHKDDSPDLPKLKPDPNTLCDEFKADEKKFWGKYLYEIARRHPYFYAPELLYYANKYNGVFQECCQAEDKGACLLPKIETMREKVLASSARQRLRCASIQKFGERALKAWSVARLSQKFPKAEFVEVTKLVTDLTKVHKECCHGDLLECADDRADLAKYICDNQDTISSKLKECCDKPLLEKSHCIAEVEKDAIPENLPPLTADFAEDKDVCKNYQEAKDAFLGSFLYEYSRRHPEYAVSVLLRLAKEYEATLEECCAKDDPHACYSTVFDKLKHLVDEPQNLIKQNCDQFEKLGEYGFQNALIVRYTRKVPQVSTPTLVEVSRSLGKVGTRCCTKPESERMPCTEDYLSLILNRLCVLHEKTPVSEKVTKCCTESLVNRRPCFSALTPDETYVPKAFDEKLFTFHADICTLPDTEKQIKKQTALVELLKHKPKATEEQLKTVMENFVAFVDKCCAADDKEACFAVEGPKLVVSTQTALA

SMILES	composite z-score (Albumin (Bos taurus))	composite Z-score [1]	composite z-score [2]	composite z-score [3]	composite z-score [4]	composite z-score [5]	composite z-score [6]	composite z-score (Sam68 (KHDRBS1))	composite z-score [7]	composite z-score [8]	composite z-score [9]	composite z-score [10]	composite z-score [11]	composite z-score [12]	composite z-score [13]	composite z-score [14]	z-score [15]	composite z-score (Lefty1)	composite z-score [16]	z-score [17]
CN(C)C(=O)[C@]1(Cc2ccccc2N=[N+]=[N-])N=C(c2ccc(OCCCO)cc2)O[C@@H]1c1ccccc1N=[N+]=[N-]	0.872	-1.05 (inactive)	0.201	0.134	0.556	2.85	0.274	1.29	-0.206	1.14	2.42	1.18	0.646	1.01	1.27	1.26	1.1	0.513	1.21	-3.94 (inactive)
CC(C)C(O)C1C=CC2C(=O)N(c3ccccc3)C(=O)C2N1Nc1ccc([N+](=O)[O-])cc1 (stereo not given)	0.963	2.65 (inactive)	1.2	0.185	0.719	1.84	0.894	1.13	-0.565	0.726	0.663	1.17	0.774	0.954	-0.197	-0.378	-0.0625	-0.0809	1.01	1.18 (inactive)
C=CCOC(=O)[C@H]1[C@@H]2C(=O)O[C@@H](c3ccccc3)[C@@H](c3ccccc3)N2[C@@H](c2ccc(OCCOC(=O)[C@H]3C[C@H]4C(=O)N[C@@H](CCCCNC(C)=O)C(=O)N4[C@H]3c3ccc(O)cc3)cc2)[C@]12C(=O)Nc1ccc(I)cc12	-0.0312	0.745 (inactive)	0.0876	-0.147	0.253	0.837	0.0563	1.22	1.25	1.09	0.748	0.885	0.169	0.332	1.35	1.46	-0.804	1.42	0.105	-2.16 (inactive)
C[C@H]1C2[C@H](Cc3ccccc3)NC(=O)[C@]23C(=O)N[C@H](Cc2ccccc2)C(=O)N2CCC[C@H]2C(=O)NC/C=C\C/C=C/C3[C@@H]2O[C@]12C (stereo not given in full)	0.157	0.0894 (inactive)	-0.0613	0.0022	0.0997	-0.0175	0.249	0.194	0.132	0.78	0.102	-0.338	1.11	0.354	0.559	0.212	0.367	0.302	0.737	-0.587 (inactive)
CCCCC(CC)C(O)C1C=CC2C(=O)N(Cc3ccccc3)C(=O)C2N1n1cnnc1 (stereo not given)	0.0178	0.0835 (inactive)	0.0116	-0.126	0.424	0.262	-0.192	0.26	-0.353	0.273	0.544	0.541	1.57	0.107	0.539	-0.504	-0.423	0.0981	0.616	0.758 (inactive)
COc1ccccc1CN1C(=O)c2ccccc2[C@@]2(Cc3ccccc3N(CC(C)C)C2=O)[C@@H]1c1ccc(CO)cc1	-0.119	0.188 (inactive)	-0.211	-0.143	-0.137	0.19	0.249	0.253	-0.238	0.277	-0.259	-0.827	-0.362	-0.705	-0.114	-0.556	0.379	-0.0355	-0.219	-0.35 (inactive)
C=CC[C@]1(C(=O)NCCCOC)N=C(c2ccc(OCCCO)cc2)O[C@H]1c1ccccc1CN=[N+]=[N-]	0.782	0.571 (inactive)	0.119	-0.0013	0.748	2.59	0.298	1.14	-0.257	0.983	2.44	1.23	0.932	1	1.14	0.564	2.04	-0.0763	0.934	-0.529 (inactive)
COCCOC(=O)N1C(=O)[C@@]2(c3ccccc31)[C@H](c1ccc(O)cc1)N1[C@H](c3ccccc3)[C@H](c3ccccc3)OC(=O)[C@H]1[C@@H]2C(=O)Nc1nc2ccccc2s1	0.827	-0.434 (inactive)	0.351	-0.0956	0.498	1.98	0.384	1.3	-0.172	1.2	1.97	1.17	0.475	0.961	0.695	0.408	-2.42	0.259	1.14	-1.32 (inactive)
CC(C)N1C(=O)[C@@]2(Cc3ccccc31)c1ccccc1C(=O)N(Cc1ccccc1Cl)[C@H]2c1ccc(CO)cc1	-0.594	0.203 (inactive)	-0.321	-0.152	-0.154	-0.472	-0.289	-0.162	-0.465	0.0302	-0.145	-1.3	-0.236	-2.02	-1.17	-0.468	-0.176	-0.391	-0.0789	0.847 (inactive)

— PubChem BioAssay
